Screens deposited in PubChem BioAssay by National Center for Advancing Translational Sciences (NCATS).
RXFP1 ag – agonists of human relaxin receptor RXFP1; actives 0.3% (n = 370,000); Q9HBX9; Potency, µM (doses to about 57.5 µM), hits mostly activators; HEK293T-RXFP1 cAMP TR-FRET, 30 min; response scale: percent of porcine relaxin response, buffer zero; active means well fitted activation curve with a large enough effect; inconclusive means small, poorly fitted or top-dose-only effect; further: nearly all actives have a fitted effect of over 60% in size
Target sequence (Q9HBX9 whole entry, looked up): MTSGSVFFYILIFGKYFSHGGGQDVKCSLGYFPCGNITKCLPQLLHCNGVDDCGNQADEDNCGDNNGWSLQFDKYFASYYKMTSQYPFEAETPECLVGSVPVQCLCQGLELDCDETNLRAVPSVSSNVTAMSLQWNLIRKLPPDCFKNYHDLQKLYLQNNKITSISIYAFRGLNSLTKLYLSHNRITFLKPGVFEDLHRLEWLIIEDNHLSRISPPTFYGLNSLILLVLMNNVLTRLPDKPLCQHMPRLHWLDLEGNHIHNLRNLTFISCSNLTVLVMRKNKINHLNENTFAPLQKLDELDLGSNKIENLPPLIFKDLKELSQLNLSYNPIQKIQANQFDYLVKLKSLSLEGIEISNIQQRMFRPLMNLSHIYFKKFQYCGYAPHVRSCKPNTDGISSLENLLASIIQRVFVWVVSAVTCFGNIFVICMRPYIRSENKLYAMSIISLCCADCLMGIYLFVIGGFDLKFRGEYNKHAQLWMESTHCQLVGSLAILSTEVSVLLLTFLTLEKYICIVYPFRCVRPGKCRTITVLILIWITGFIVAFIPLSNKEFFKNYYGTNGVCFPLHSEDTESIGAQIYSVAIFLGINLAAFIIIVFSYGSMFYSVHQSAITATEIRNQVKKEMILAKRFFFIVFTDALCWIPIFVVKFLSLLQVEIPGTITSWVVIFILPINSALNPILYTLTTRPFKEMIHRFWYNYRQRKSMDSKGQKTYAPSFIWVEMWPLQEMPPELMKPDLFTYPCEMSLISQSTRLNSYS
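Agonist response is measured as cAMP accumulation in an RXFP1-transfected HEK293T line under PDE4 inhibition. Values are scaled between buffer-only and 29 nM porcine relaxin, and EC50s come from standard Hill equation fits.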
RXFP1 antagonist – antagonists of human relaxin receptor RXFP1. activity change, negative = inhibition, % at 57.5 µM. actives 0.59% (n = 350,000). HEK293-RXFP1, relaxin-stimulated cAMP HTRF, 30 min; hits give low values. Q9HBX9;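 active means activity change of -60% or lower, but not beyond a set lower limit; inconclusive means change between -60% and -40%, or beyond the set limit; inactive means change above -40%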
gsp ag – gsp mutant agonism. gsp mutant cells, cAMP HTRF, 30 min. Potency, µM (doses to about 76.9 µM), usual class: activators. actives 0.13% (n = 340,000). AID 624287; active means well fitted activation curve with a large enough effect; inconclusive means small, poorly fitted or top-dose-only effect, or another doubt; inactive means no such curve, though single readings can be large or run the other way; cell line not stated here;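 further: phosphodiesterase inhibitor Ro 20-1724 added with compounds to block cAMP breakdown; nearly all actives have a fitted effect of over 60% in size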
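Cells in DMEM/10% FBS with G418 were pretreated with compounds in DMSO plus […] (300 uM stock) for 30 min at 37C. cAMP was measured by HTRF (cAMP-d2 plus anti-cAMP antibody-K) after 30 min at room temperature.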
gsp antag – gsp mutant antagonism; gsp-mutant cells, cAMP HTRF, 30 min; Potency, µM (titrated, usually from 76.9 µM), actives largely listed as inhibitors; actives 0.4% (n = 340,000); AID 624288; calls by dose curve; cell line not stated here;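 further: intracellular cAMP measured with PDE inhibitor Ro 20-1724 present during compound exposure; nearly all actives have a fitted effect of over 65% in size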
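HTRF cAMP measurement after 30 min RT detection following 30 min, 37C compound treatment alongside […] (added as 300 uM solution) in G418-selected cells seeded at 2000/well and grown 16–24 h.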
Large screens that a line does not name were inactive; ! = repeats disagree. A selection: hits, their analogues and other compounds. The true share with any hit is near 0.9%.

CCC(=O)N1CCN(c2nc(CC)nc3sc4c(c23)CCCC4)CC1	gsp antag 20µM
CCc1nc(N2CCN(S(C)(=O)=O)CC2)c2c3c(sc2n1)CCCC3	gsp antag inconclusive
CCN1CCN(C(=O)Cn2c(-c3cccs3)cc3cc(Cl)ccc32)CC1	none (no result: gsp ag, gsp antag)
CN1CCN(C(CNC(=O)Nc2ccc(Cl)cc2)c2ccc(F)cc2)CC1 (configuration not stated)	none
COc1ccc(-c2csc3ncnc(Nc4ccc(OC)cc4OC)c23)cc1	none (no result: gsp ag, gsp antag)
COc1ccc(-n2nc(C(=O)Nc3cc(C)ccn3)c3c4ccccc4n(C)c3c2=O)cc1Cl	none (no result: gsp ag, gsp antag)
Cc1cc(C)cc(N(CC(=O)NCc2ccco2)C(=O)c2snc(C(N)=O)c2N)c1	RXFP1 antagonist -60.2
CC1(C)CC2(CC(c3ccccc3F)c3ccc(O)c(O)c3O2)NC(=S)N1 (configuration not stated)	RXFP1 antagonist -76.3
O=C(Nc1cc(C(=O)N2CCCC2)ccc1N1CCCC1)c1ccccc1F	gsp ag inconclusive, gsp antag 6.3µM
Cc1nnc(-c2cccc(Br)c2)c2cn(-c3ccccc3Cl)nc12	RXFP1 antagonist -64
CC(C)(C)C(=O)NC(=S)NNC(=O)C(c1ccccc1)c1ccccc1	RXFP1 antagonist -94
CC(C)(C)OC(=O)NCCCCCc1nnc(SCC(=O)Nc2cccc(Cl)c2)o1	gsp antag 35µM
CCNC(=S)N1CCN(c2nc(-c3ccc(F)cc3)cs2)CC1	gsp antag 35µM
NC[C@H]1O[C@H](O[C@H]2[C@H](O[C@@H]3O[C@H](CO)[C@@H](O)[C@H]3O)C(O)[C@H](N)C[C@@H]2N)[C@H](N)[C@@H](O)[C@@H]1O (some centres not stated)	none (no result: RXFP1 ag, gsp ag, gsp antag)
O=C(NC(=S)N1CCN(c2ccc(Cl)cc2[N+](=O)[O-])CC1)c1cccs1	RXFP1 antagonist -64.8, gsp antag inconclusive
CCOC(=O)c1ccc(NC(=O)Cn2cc(C(=O)c3ccc(CC)cc3)c(=O)c3ccc(C)nc32)cc1	RXFP1 ag 32µM (no result: gsp ag, gsp antag)
CO[C@@H]1[C@@H](OC2OC(C)C(OC3CC(C)(O)C(O)C(C)O3)C(N(C)C)C2O)[C@@H](CC=O)C[C@@H](C)[C@@H](OC2CCC(N(C)C)C(C)O2)/C=C/C=C/C[C@@H](C)OC(=O)C[C@H]1OC(C)=O (some centres not stated)	none (no result: RXFP1 ag, gsp ag, gsp antag)
Cc1cccc(NC(=O)c2cc(NC(=O)C3CCCCC3C(=O)O)ccc2N2CCCCC2)c1 (configuration not stated)	gsp antag 35.5µM
CCCCCCCCC(=O)N/N=C/c1ccccn1	none
Cc1nnc2c3ccccc3c(-c3ccc(O)cc3)nn12	gsp ag inconclusive
O=C(Cn1c2ncccc2c(=O)n1-c1ccccc1)NCc1ccccc1Cl	none (no result: gsp ag, gsp antag)
CCOC(=O)C1CCN(C(=O)c2oc3ccc4c(c3c2C)C(O)CC2(CCCCC2)O4)CC1 (configuration not stated)	RXFP1 antagonist -93.5
CCCn1c2ccccc2c2nnc(SCC(=O)Nc3cccc(C(C)=O)c3)nc21	none (no result: gsp ag, gsp antag)
Cc1noc(C)c1COc1ccccc1C(=O)N(C)Cc1ccc(C(C)(C)C)cc1	gsp antag 50µM
CN(C)c1cc(NC(=O)CNC(C)(C)C)c(O)c2c1C[C@@H]1C[C@H]3[C@H](N(C)C)C(=O)C(C(N)=O)=C(O)[C@@]3(O)C(=O)C1=C2O	none (no result: RXFP1 ag, gsp ag, gsp antag)
COc1cccc(-n2nnc3c(=O)n(CC(=O)NCC4CCCO4)cnc32)c1 (configuration not stated)	gsp ag 11µM
CC1(C)CC2(CC(c3ccc(F)cc3)c3ccc(O)cc3O2)NC(=S)N1 (configuration not stated)	none
Cc1ccc(OCc2cc(C(=O)N(C)CCc3nc4ccccc4[nH]3)no2)cc1C	gsp antag 35µM
COCCNC(=O)c1ccc(-n2c(-c3ccccc3)cc3c2CCC(C)C3)cc1 (configuration not stated)	RXFP1 antagonist -70.7 (no result: gsp ag, gsp antag)
CCC1CCCCN1S(=O)(=O)c1ccc(NC(=O)c2nc(S(C)(=O)=O)ncc2Cl)cc1 (configuration not stated)	RXFP1 antagonist inconclusive, gsp antag inconclusive
CCS(=O)(=O)c1ncc(Cl)c(C(=O)Nc2ccc(S(=O)(=O)N3CCCC(C)C3)cc2)n1 (configuration not stated)	RXFP1 antagonist -119, gsp antag inconclusive
COc1cc2cc(CN(CCCN3CCOCC3)Cc3nnnn3Cc3ccccc3)c(=O)[nH]c2cc1OC	gsp antag 8.9µM
CCc1ccc(NC(=O)C2CCN(S(=O)(=O)c3c(C)noc3/C=C/c3cccs3)CC2)cc1	none (no result: gsp ag, gsp antag)
CCOc1c(Cl)cc(CNc2ccc(N3CCCC3)cc2)cc1OC	RXFP1 antagonist -75.5
CC(=O)Nc1ccc(NC(=O)c2nc(S(=O)(=O)Cc3ccccc3)ncc2Cl)cc1	RXFP1 antagonist inconclusive
CS(=O)(=O)c1ncc(Cl)c(C(=O)Nc2ccc3ccccc3c2)n1	RXFP1 antagonist -93
CC[n+]1c(/C=C/c2ccc(N(C)C)cc2)ccc2ccccc21	RXFP1 antagonist -91.3, gsp antag inconclusive
